This note sets out measurements from ChEMBL document CHEMBL3433997, “St. Jude Leishmania screening dataset” (2016).

The assay deals with Glucose transporter (Leishmania mexicana) (UniProt O61059). The assay can be described thus: ST_JUDE_LEISH: Cytotoxicity at 2uM final concentration against transgenic Leishmania Mexicana promastigotes LmGT2 that are glucose transport deficient and complemented with the L. Mexicana glucose transporter 2. Activity is measured by DNA content using SYBR green in vitro. It is filed as functional.
A word on the inhibition: it is the change of the read-out against control, counted positive when it falls. Turning to `CN(C(=O)c1cc2c(-c3cncnc3)cccc2[nH]1)c1ccccc1`, the inhibition was -0.72%.
With `Nc1nc(N)c2cc(C#Cc3ccc(-c4ccccc4)cc3)ccc2n1`, the inhibition turned out to be 2.06%.
With `COCCCNc1sc(S(=O)(=O)c2ccccc2)nc1S(=O)(=O)c1ccc(Cl)cc1`, the inhibition was 1.01%.
Regarding `O=C(NC1CCN(CCC(NC(=O)c2ccccc2)c2ccc(Cl)c(Cl)c2)CC1)c1ccc(Cl)cc1` (stereo unspecified), the inhibition is 1.88%.
`CCC(C)NC(=O)Nc1ccc(-c2cccc(-c3nc4cccc(C)c4[nH]3)c2)cc1` (stereo unspecified): the inhibition was -0.8%.
Consider `CCOc1cc(C(=O)NC2CC(C)(C)N(C)C(C)(C)C2)ccc1-c1nc2cc(Cl)c(Cl)cc2[nH]1`, for which the inhibition is 7.12%.
For `OC1(c2ccccc2)CCN(Cc2cccc(-c3c[nH]c4nc(NC5CCCC5)ncc34)c2)C1` (stereo unspecified), the inhibition is 4.81%.
Take `CCS[C@@H]1O[C@H](COC(=O)c2ccccc2)[C@H](OC(=O)c2ccccc2)[C@H](OC(=O)c2ccccc2)[C@H]1OC(=O)c1ccccc1`: the inhibition was 2.02%.
Regarding `c1ccc(-c2ccc3c(Nc4ccc5[nH]ccc5c4)ccnc3c2)nc1`, the inhibition is -0.96%.
For `Cc1ccc2c(Cc3cnc(N)nc3N)cc(C)c(N)c2n1`, the inhibition is -0.09%.
On to `COc1cc2c(cc1S(=O)(=O)c1ccc(NC(=O)c3ccc4ccccc4c3)cc1)CCN(C)CC2`, for which the inhibition is -0.44%.
On to `COc1ccc(-c2cccc(NC(=O)c3cccc(Cl)c3)c2)cc1CN1CCCN(C)CC1`, for which the inhibition came out at 11.7%.
With `O=C(/C=C/c1ccc(Cl)c(Cl)c1)NC1CCN(Cc2cccc(O)c2)CC1`, the inhibition is -2.96%.
Take `NC(=O)c1cccc(CNCc2ccc(-c3cccc(-c4nc5ccccc5[nH]4)c3)cc2)c1`: the inhibition was 5.4%.
Under `COc1ccc(CNCc2cccc(-c3csc(-c4nc5ccccc5[nH]4)c3)c2)cc1` stands 2.49%.
In the case of `CC1(C)N=C(N)N=C(N)N1OCCc1ccc2ccccc2c1`, the inhibition amounted to 3.22%.
With `CC[C@H](C)CNC(=O)c1cccc(-c2ccc(CN3CCC(N4CCCC4)CC3)cc2)n1`, the inhibition worked out at 1.28%.
With `C#CC[C@@H](NC(N)=O)C(=O)O`, the inhibition amounted to 0.41%.
Turning to `Cc1ccc(C(c2nnnn2C2CCCC2)N(Cc2ccco2)Cc2ccccc2Cl)cc1` (stereo unspecified), the inhibition was found to be 8.53%.
For `CC(C)C(C)(C#N)NC(=O)CSc1nc2ccc([N+](=O)[O-])cc2s1` (stereo unspecified), the inhibition is -1.55%.
Under `Cc1cccc2nc(-c3cccc(-c4ccc(CN5CCCC5CN)cc4)c3)[nH]c12` (stereo unspecified) stands 0.68%; under `Cc1cc(-c2nc3ccc(C(=O)NCc4ccccc4)cc3n2C2CCN(C(=O)c3ccc(-c4ccccc4)cc3)CC2)ccn1`, 1.94%; under `CCNc1cc(C(=O)N[C@@H](Cc2ccccc2)[C@H](O)CN[C@H](C)c2ccccc2)cc(N2CCCC2=O)c1`, -0.89%.
Consider `Cc1cc(F)ccc1[C@H]1CNCCN1C(=O)N(C)C(C)(C)c1cc(C(F)(F)F)cc(C(F)(F)F)c1`, for which the inhibition is -1.4%.
With `CCOC(=O)Cn1ccc2c(NCc3ccccc3)nc(C)nc21`, the inhibition was 2.53%.
For the compound `CCCc1ccc(C(=O)N2C(c3nccs3)C(C(N)=O)CC2(CC(C)C)C(=O)O)cc1` (stereo unspecified), the inhibition is 0.37%.
